# According to PubChem BioAssay:
# “And” between values parts separate entries of the source, which are not always exact repeats. Equal values may be shown once. The source made the active and inactive calls.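 The calls were made as follows, unless noted: active = compounds whose cell count with miR-34 switched on is under 0.7 times the count with it off; inactive = the rest.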
# Experiments:
# [1] = Wnt pathway potentiators raising nuclear beta-catenin – imaging, WNT3A-conditioned medium, mouse C2C12, NPC library, primary screen (AID 1117326; in the data active = nuclear beta-catenin stimulation mostly above about 4.2%, no sharp cut-off; inactive = mostly below about 10%); settings: stronger effect = higher value
# [2] = stimulators of insulin release from INS-1E, primary screen, cell-based, 5 mM glucose, NPC library (AID 1117329;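 active = compound raises insulin release from rat beta cells at 5 mM glucose, no numeric limit stated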); settings: rat INS-1E insulin secretion, at 10 µM, stronger effect = higher value
# [3] = growth inhibition of GSK3B-pretreated HCT116 cells – cell-based, CellTiter-Glo, 0.2 to 20 µM (AID 1117336;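 active = compounds lowering colon cancer cell viability after pretreatment blocking the GSK3B kinase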); settings: HCT116 viability after GSK3B inhibitor, at 20 µM, stronger effect = higher value
# [4] = inhibition of endothelial tube formation, primary screen, imaging, VEGF stimulated, CD31 staining, tube area, NPC library (AID 1117340;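 active = compound that reduces growth-factor-driven endothelial tube area in a mixed cell culture, no cutoff stated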); settings: VEGF-stimulated ADSC/ECFC co-culture, at 10 µM, stronger effect = higher value
# [5] = GLP1 release stimulators, primary, NCI-H716, NPC library (AID 1117341;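 active = compound raises GLP1 secretion from the human gut endocrine cells, with no numeric limit stated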); settings: NCI-H716 cells, at 10 µM, stronger effect = higher value
# [6] = HCT116 colon cancer cell growth inhibition, primary screen, CellTiter-Glo luminescence, NPC library (AID 1117342;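 active = compounds that lower survival of HCT116 colon cancer cells in the luminescence readout, no numeric limit stated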); settings: at 20 µM (top of the series)
# [7] = reduced SW480 viability measured with CellTiter-Glo, NPC library, primary (AID 1117343;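 active = compounds that lower viability of the colon cancer cells in the luminescence readout, with no numeric limit stated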); settings: CellTiter-Glo luminescence; at 20 µM (top of the series) unless noted
# [8] = NPC library primary testing for decreased DLD-1 cell viability via CellTiter-Glo (AID 1117346;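 active = compounds that lower survival of DLD-1 colon cancer cells in the luminescence readout, no cutoff given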); settings: DLD-1 viability, CellTiter-Glo luminescence; at 20 µM (top of the series)
# [9] = EMT-state selective cytotoxicity in co-culture – imaging, PC-3E GFP, TEM4-18 mCherry, primary screen (AID 1345086;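 active = compounds killing one labelled cell type while sparing the other, by normalised counts and ratio limits, not self-fluorescent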;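 as to all read-outs here: cells exposed to compound for 72 h before imaging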;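 as to red/green cell ratio (normalised): normalised mesenchymal count divided by normalised epithelial count so high means epithelial killing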); settings: PC-3E GFP / TEM4-18 mCherry co-culture, imaging cell counts, at 1 µM; for red/green cell ratio (normalised): actives lie on both sides, counts scaled to control wells, 1 = unselective
# [10] = viability loss with induced miR-34 in A549 – imaging, A549 dox-inducible miR-34, nuclei and caspase counts, primary screen (AID 1347080); settings: A549 miR-34 inducible, Hoechst nuclei count, 48 h
# [11] = compounds altering viability of human ES cells (AID 493140; call rule not given here;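 also: cells exposed to compounds for four days before counting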); settings: human embryonic stem cell survival screen; stronger effect = higher value
# [12] = P. berghei load reduction in hepatocytes – cell-based, HepG2, luciferase luminescence, HepG2 viability, primary screen (AID 624349; in the data active = parasite load remaining mostly below about 12%, no sharp cut-off; inactive = mostly above about 10%;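 also: 100% = mean of DMSO negative control wells on the same plate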); settings: P. berghei liver stage in HepG2, luciferase luminescence, concentration not given here; parasite load remaining: stronger effect = lower value; viability: measured here: HepG2 viability without parasites
# [13] = MELAS cybrid and Rieske KO viability enhancers – cell-based, MELAS cybrids, Rieske KO mouse fibroblasts, CellTiter-Glo, primary screen (AID 1508586;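 active = mean z-score across replicates of 1.96 or higher in either the MELAS or the Rieske mutant cell line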;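 also: z relative to plate mean and SD of compound and empty wells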); settings: low glucose
# [14] = target: NAD(+) hydrolase SARM1 (Homo sapiens) (UniProt Q6SZW1); test: blocking NAD cleavage by SARM1 SAM-TIR – cell lysate, NAD-Glo luminescence (AID 1508614;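 active = compound whose remaining NAD level is above about 45 nM, limit read from the data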;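 also: higher remaining NAD means stronger inhibition of SARM1 NADase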); settings: SAM-TIR HEK293T lysate NADase, at 1 µM, stronger effect = higher value
# NAD(+) hydrolase SARM1 (Homo sapiens), sequence (Q6SZW1 whole entry, looked up): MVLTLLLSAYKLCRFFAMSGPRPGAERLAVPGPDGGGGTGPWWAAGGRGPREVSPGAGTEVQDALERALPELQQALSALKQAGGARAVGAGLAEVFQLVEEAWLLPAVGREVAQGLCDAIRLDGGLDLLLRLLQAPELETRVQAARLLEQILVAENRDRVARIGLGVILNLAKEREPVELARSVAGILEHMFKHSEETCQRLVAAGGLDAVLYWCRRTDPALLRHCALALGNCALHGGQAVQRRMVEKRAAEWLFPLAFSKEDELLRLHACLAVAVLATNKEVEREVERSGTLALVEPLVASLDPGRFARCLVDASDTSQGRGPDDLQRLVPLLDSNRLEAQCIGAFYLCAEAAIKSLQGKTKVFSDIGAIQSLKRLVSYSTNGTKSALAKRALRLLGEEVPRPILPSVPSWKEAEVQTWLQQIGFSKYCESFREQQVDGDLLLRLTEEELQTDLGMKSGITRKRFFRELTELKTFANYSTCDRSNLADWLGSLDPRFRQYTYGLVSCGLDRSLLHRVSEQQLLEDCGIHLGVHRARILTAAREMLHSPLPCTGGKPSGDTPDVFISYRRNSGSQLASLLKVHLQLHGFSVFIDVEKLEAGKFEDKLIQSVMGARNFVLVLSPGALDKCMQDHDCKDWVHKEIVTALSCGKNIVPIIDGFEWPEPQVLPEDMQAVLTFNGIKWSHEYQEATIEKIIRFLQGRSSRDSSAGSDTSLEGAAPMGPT
# [15] = measured here: epithelial PC-3E GFP cell survival
# [16] = measured here: mesenchymal TEM4-18 mCherry cell survival
# [17] = stronger effect = lower value, cell number ratio, induced over uninduced
# [18] = measured here: relative caspase fold change +Dox/-Dox
# [19] = measured here: total cells with miR-34 induction, stronger effect = lower value
# [20] = measured here: total cells without miR-34 induction
# [21] = MELAS cybrid survival, CellTiter-Glo 48 h, stronger effect = higher value
# [22] = Rieske KO mouse fibroblast survival, CellTiter-Glo 72 h
compound,measurement,setting,value
CC(O)CN(CCN(CC(C)O)CC(C)O)CC(C)O (configuration not stated),nuclear beta-catenin stimulation,[1]; at 10 µM,2% (inactive)
same,nuclear beta-catenin stimulation,"[1]; stimulation, at 2 µM",2.5%
same,insulin secretion stimulation,[2],0.5% (inactive)
same,viability decrease,[3],-38.9% (inactive)
same,tube area decrease,[4],5.2% (inactive)
same,GLP1 secretion stimulation,[5],-4.1% (inactive)
same,inhibition of viability,[6],3.07% (inactive)
same,viability decrease (inhibition),[7],18.9% (inactive)
same,viability decrease (inhibition),[8],-3.8% (inactive)
same,red/green cell ratio (normalised),[9],1.23 (inactive)
same,normalised cell number,[9]; [15],0.98
same,normalised cell number,[9]; [16],1.2
same,fold change,[10]; [17],1.01 (inactive)
same,fold change,[10]; [18],0.821
same,cell count,[10]; [19],9510
same,cell count,[10]; [20],9380
CC(=O)Oc1cc(C(C)C)c(OCCN(C)C)cc1C,survival,[11],24.8 (inactive)
same,parasite load remaining,[12],26.2% (inactive) and 99.2% (inactive)
same,viability,[12],48.6% and 93%
same,nuclear beta-catenin stimulation,[1]; at 10 µM,-2.5% (inactive)
same,nuclear beta-catenin stimulation,"[1]; stimulation, at 2 µM",-1%
same,insulin secretion stimulation,[2],5.5% (inactive)
same,viability decrease,[3],19.7% (inactive)
same,tube area decrease,[4],-2.1% (inactive)
same,GLP1 secretion stimulation,[5],2.8% (inactive)
same,inhibition of viability,[6],2.17% (inactive)
same,viability decrease (inhibition),[7],20.7% (inactive)
same,viability decrease (inhibition),[8],-14.3% (inactive)
same,red/green cell ratio (normalised),[9],1.11 (inactive)
same,normalised cell number,[9]; [15],0.81
same,normalised cell number,[9]; [16],0.9
same,fold change,[10]; [17],1.09 (inactive) and 0.875 (inactive)
same,fold change,[10]; [18],0.909 and 1.24
same,cell count,[10]; [19],11300 and 8650
same,cell count,[10]; [20],10400 and 9890
same,z-score,[13]; [21],0.238 (inactive)
same,z-score,[13]; [22],-0.428
same,remaining NAD,[14],10 nM (inactive)
NCCCNCCSP(=O)(O)O,parasite load remaining,[12],26.6% (inactive)
same,viability,[12],110%
same,nuclear beta-catenin stimulation,[1]; at 10 µM,-1.3% (inactive)
same,nuclear beta-catenin stimulation,"[1]; stimulation, at 2 µM",0.9%
same,insulin secretion stimulation,[2],3% (inactive)
same,viability decrease,[3],-4.2% (inactive)
same,tube area decrease,[4],-8.5% (inactive)
same,GLP1 secretion stimulation,[5],-1.2% (inactive)
same,inhibition of viability,[6],2.2% (inactive)
same,viability decrease (inhibition),[7],0.3% (inactive)
same,viability decrease (inhibition),[8],0% (inactive)
same,red/green cell ratio (normalised),[9],1.19 (inactive)
same,normalised cell number,[9]; [15],1.03
same,normalised cell number,[9]; [16],1.23
same,fold change,[10]; [17],1.03 (inactive) and 0.865 (inactive)
same,fold change,[10]; [18],1.84 and 1.27
same,cell count,[10]; [19],10300 and 9430
same,cell count,[10]; [20],10000 and 10900
same,z-score,[13]; [21],0.141 (inactive) and 0.413 (inactive)
same,z-score,[13]; [22],-0.0647 and -0.947
same,remaining NAD,[14],10 nM (inactive)
CC(C)Cn1cnc2c(N)nc3ccccc3c21,parasite load remaining,[12],11.9% (inactive)
same,viability,[12],62.5%
same,nuclear beta-catenin stimulation,[1]; at 10 µM,1.6% (inactive)
same,nuclear beta-catenin stimulation,"[1]; stimulation, at 2 µM",0.2%
same,insulin secretion stimulation,[2],0% (inactive)
same,viability decrease,[3],-1.15% (inactive)
same,tube area decrease,[4],-3.6% (inactive)
same,GLP1 secretion stimulation,[5],0.6% (inactive)
same,inhibition of viability,[6],-6.6% (inactive)
same,viability decrease (inhibition),[7],49.5% (inactive)
same,viability decrease (inhibition),[8],0.7% (inactive)
same,red/green cell ratio (normalised),[9],1.33 (inactive)
same,normalised cell number,[9]; [15],1.11
same,normalised cell number,[9]; [16],1.48
same,fold change,[10]; [17],0.846 (inactive)
same,fold change,[10]; [18],0.971
same,cell count,[10]; [19],9200
same,cell count,[10]; [20],10900
same,z-score,[13]; [21],0.0496 (inactive) and 0.611 (inactive)
same,z-score,[13]; [22],0.716 and 0.772
same,remaining NAD,[14],10 nM (inactive)
CNCCCC1c2ccccc2C=Cc2ccccc21,survival,[11],0.667 (inactive)
same,parasite load remaining,[12],64.9% (inactive) and 67.7% (inactive)
same,viability,[12],77.6% and 100%
same,nuclear beta-catenin stimulation,[1]; at 10 µM,2% (inactive)
same,nuclear beta-catenin stimulation,"[1]; stimulation, at 2 µM",0.5%
same,insulin secretion stimulation,[2],1.7% (inactive)
same,viability decrease,[3],-46.9% (inactive)
same,tube area decrease,[4],40.6% (active)
same,GLP1 secretion stimulation,[5],6.8% (inactive)
same,inhibition of viability,[6],39.3% (inactive)
same,viability decrease (inhibition),[7],87.8% (active)
same,viability decrease (inhibition),[8],30.3% (inactive)
same,red/green cell ratio (normalised),[9],1.06 (inactive)
same,normalised cell number,[9]; [15],0.98
same,normalised cell number,[9]; [16],1.04
same,fold change,[10]; [17],1.12 (inactive) and 0.946 (inactive) and 0.93 (inactive)
same,fold change,[10]; [18],1.27 and 1.04 and 5.53
same,cell count,[10]; [19],6500 and 6350 and 11800
same,cell count,[10]; [20],5820 and 6720 and 12700
same,z-score,[13]; [21],-0.141 (inactive)
same,z-score,[13]; [22],-0.441
same,remaining NAD,[14],10 nM (inactive)
